From PubChem BioAssay
The list is not random: actives were taken first. Their share in the collection is about 7.1%.
ELG1 repair inh – blocks ELG1-dependent DNA repair in HEK293T cells; HEK293T ELG1-luciferase reporter, luminescence, 16 h; DNA damage induced by 5-fluorouridine; Potency, µM (doses to about 46.1 µM), actives largely listed as inhibitors; 330,000 compounds, 2.3% hits; also: nearly all actives have a fitted effect of over 55% in size
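Step one: seed 2,000 cells per well. Step two: pin-transfer compound or DMSO alongside 5-fluorouridine. Step three: incubate 16 hr, 37 °C, 5% CO2. Step four: add ONE-Glo, wait 30 min, read luminescence.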
SW480 rerep – inducers of DNA re-replication in SW480 colon cancer cells. 340,000 compounds, 1.8% hits. SW480 DNA re-replication, Hoechst DNA content imaging, 48 h. Potency, µM (series often up to 46.1 µM), usual class: activators. AID 624297; also: nearly all actives have a fitted effect of over 55% in size
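Image-based DNA-content assay: after two days of treatment, nuclei were labelled with the DNA dye Hoechst and imaged, and hits were compounds raising the count of nuclei showing high fluorescence intensity.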
ELG1 genotox – inducers of genotoxicity in HEK293T ELG1-luciferase cells; Potency, µM (highest dose often 46 µM), hits mostly activators; HEK293T ELG1-luciferase reporter, luminescence, 16 h; 330,000 compounds, 1.3% hits; also: nearly all actives have a fitted effect of over 60% in size
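Step 1: seed 2,000 HEK293T ELG1-luciferase cells per well. Step 2: add compound or DMSO, incubate 16 hr at 37 °C. Step 3: ONE-Glo, 30 min at room temperature, read luminescence.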
p53 reactivator – restores transcriptional activity of mutant p53; H1299 p53-A138V BP100-luciferase reporter, luminescence, 24 h; Potency, µM (series often up to 92.2 µM), hits mostly activators; 320,000 compounds, 0.063% hits; also: nearly all actives have a fitted effect of over 45% in size
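p53-null H1299 cells stably carrying temperature-sensitive p53-A138V and a BP100-luciferase reporter were pinned with compounds (4-point, 1:5 series) and held 24 hrs at 37 deg C. Luminescence was read 10 min after detection reagent.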
MCF10A rereplic – induces DNA re-replication in MCF 10a normal breast cells. MCF 10A DNA re-replication, Hoechst nuclear intensity, 48 h. Potency, µM (series often up to 46.1 µM), actives largely listed as activators. 350,000 compounds, 2.9% hits. AID 624296; also: nearly all actives have a fitted effect of over 50% in size
AT treatment – potential ataxia-telangiectasia treatment. Potency, µM (doses to about 57.5 µM), most hits filed as activators. AID 485349. 320,000 compounds, 0.19% hits. F2112 A-T fibroblasts, KAP-1 phosphorylation AlphaLISA; neocarzinostatin DNA damage 30 min before lysis; also: nearly all actives have a fitted effect of over 45% in size
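hTERT-immortalized A-T patient fibroblasts (F2112), 500 cells/well in OPTI-MEM, 1% FBS, got compounds for 60 min, then NCS for 30 min at 37C. Lysates were then assayed for phospho-KAP-1 by AlphaLISA (anti-pKAP1 donor, anti-KAP1 acceptor beads), 6 hr at 25C.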
Large screens that a line does not name were inactive. Calls follow the shape of the dose curve; as a rule, active = well fitted curve in the direction sought with a large enough effect; inconclusive = small, poorly fitted or top-dose-only effect, or another doubt; inactive = no such curve, though single readings can be large; an effect the other way counts as inactive or inconclusive.

Cc1nc(/N=C(\N)N(C)C)[nH]c(=O)c1C	none
O=c1c2c3nc4ccccc4nc3n(/N=C/c3ccccn3)c2ncn1-c1ccccc1	SW480 rerep 23µM, MCF10A rereplic 3.3µM
CCOc1cc(Br)cc(/C=C2\SC(=Nc3ccccc3)NC2=O)c1O	MCF10A rereplic 8.2µM
O=C(N/N=C/c1cc(Br)c(O)c(Br)c1)c1cc2c(ccc3ccccc32)o1	SW480 rerep inconclusive, MCF10A rereplic 8.2µM
O=C(Nc1cc(S(=O)(=O)N2CCOCC2)ccc1N1CCCC1)C1COc2ccccc2O1 (stereo not given)	ELG1 repair inh inconclusive
COc1ccc(-n2nc(C(=O)N3CCN(c4ccc(F)cc4)CC3)c3ccccc3c2=O)c(OC)c1	ELG1 repair inh 9.2µM (no result: AT treatment)
COC(=O)c1ccc(CN2CCC(Oc3cccc(C(=O)N4CCOCC4)c3)CC2)cc1	none
C=CCOc1ccccc1CN(CCc1ccccc1)C(=O)c1cccc(S(C)(=O)=O)c1	ELG1 repair inh inconclusive, MCF10A rereplic inconclusive
COc1ccccc1NC(=O)Nc1ccc(C(=O)N2CCCCC2)cc1	ELG1 repair inh inconclusive, ELG1 genotox 13µM
CCOC(=O)C1=C(Cc2ccc(OC)cc2)C(=O)c2ccccc2C1=O	SW480 rerep 6.5µM
O=C(NC(=S)Nc1ccc(N2CCOCC2)c(Cl)c1)c1cncc(Br)c1	ELG1 repair inh inconclusive, SW480 rerep inconclusive
CCOc1ccccc1/C=N/Nc1nc2c(N)ncnc2n1[C@H]1O[C@@H](CO)[C@H](O)[C@@H]1O	ELG1 repair inh inconclusive, SW480 rerep 8.2µM
Cc1cc(C)c(NS(=O)(=O)c2ccc(NC(=O)c3cccs3)cc2)c(C)c1	ELG1 repair inh inconclusive, MCF10A rereplic inconclusive
O=C1CCc2cc(NS(=O)(=O)c3ccc(Br)cc3)cc3c2N1CC3	ELG1 repair inh inconclusive
CC(NC(=O)CN1C(=O)NC2(CCCCCC2)C1=O)c1ccccc1Cl (stereo not given)	ELG1 repair inh inconclusive
Nc1nonc1-n1nnc(C(=O)N/N=C/c2ccccc2Cl)c1CN1CCOCC1	none
CCCCCCCCC(NC(=O)c1ccc(C#N)cc1)C(=O)NCCC (stereo not given)	none
O=C(Nc1ccccc1C(=O)NCCCN1CCOCC1)c1ccc(Cl)cc1	none
O=C(Nc1nccs1)c1ccc(CSc2nnnn2-c2ccccc2)cc1	ELG1 repair inh 23µM, SW480 rerep inconclusive
CCCCCCCCNc1ncnc2[nH]ncc12	MCF10A rereplic inconclusive (no result: ELG1 repair inh, ELG1 genotox, p53 reactivator, AT treatment)
CCN(CC)C(=S)SCC(=O)c1ccccc1	ELG1 repair inh inconclusive, SW480 rerep inconclusive, ELG1 genotox inconclusive
CCN1c2ccccc2NC2N=C(OC)C(c3ccccc3)C21 (stereo not given)	ELG1 repair inh inconclusive, SW480 rerep 16µM, MCF10A rereplic inconclusive
Cc1c(C(=O)N/N=C/c2cccnc2)sc(=S)n1C	SW480 rerep inconclusive
Cc1cc(C(=O)N/N=C2\CC(=O)c3ccccc32)c(C)n1-c1ccc(F)cc1	ELG1 repair inh inconclusive, SW480 rerep 16µM
CCC(=O)c1ccc(OCC(=O)Nc2cccc(S(=O)(=O)N3CCCCCC3)c2)cc1	none
CC[C@H]1OC(=O)[C@H](C)C(=O)[C@H](C)[C@@H](OC2O[C@H](C)C[C@H](N(C)C)[C@@H]2O)[C@@](C)(OC)C[C@@H](C)C(=O)[C@@H](C)C2N(CCCCn3cnc(-c4cccnc4)c3)C(=O)O[C@@]21C (stereo not given in full)	none (no result: ELG1 repair inh, ELG1 genotox, p53 reactivator, AT treatment)
COc1ccc(OC)c(-n2nnnc2SCC(=O)Nc2ccc(C(=O)N3CCCCC3)cc2)c1	ELG1 repair inh 23µM
C[C@H]1CN=C(N(C)C)N1CCc1ccc(F)cc1	none
CCOc1ccccc1C(=O)NCC(=O)NCCCSc1ccccc1	none
c1ccc(-c2noc(C34CC5CC(CC(C5)C3)C4)n2)cc1	ELG1 repair inh inconclusive, ELG1 genotox inconclusive, MCF10A rereplic 11.6µM
C=CCCC(=O)Nc1ccc(Br)cn1	SW480 rerep 16µM, MCF10A rereplic 9.2µM
COc1ccc(-c2ccnc(-c3ccc(OCCCF)cc3)n2)cc1	ELG1 repair inh inconclusive, SW480 rerep inconclusive, MCF10A rereplic 15µM
CC(=O)OCC[C@H](NS(=O)(=O)OCC(Cl)(Cl)Cl)c1ccccc1	none (no result: p53 reactivator)
C=CCn1c(SCC(=O)N2CCOCC2)nc2sc3c(c2c1=O)CCCC3	ELG1 repair inh 18.4µM
O=C(CN1C(=O)CS/C1=C\c1nc(-c2ccc(Cl)cc2)cs1)Nc1cccnc1Cl	SW480 rerep inconclusive, ELG1 genotox inconclusive, MCF10A rereplic inconclusive
CCOc1ccc(NC(=O)C2CCCCN2S(=O)(=O)c2ccccc2)cc1 (stereo not given)	none
COc1cc2c(cc1OC)C(C1C(=O)CCCC1=O)N(C(=O)CCl)CC2 (stereo not given)	none
Cc1ccc2nc(Cc3ccc(N)cc3)oc2c1	ELG1 repair inh inconclusive, ELG1 genotox 11.6µM
Cc1ccc(CN(C)C(=O)c2cccc(S(=O)(=O)N3CCCC3)c2)o1	none
CC(=O)c1ccc(OCCCC(=O)Nc2cc(S(=O)(=O)N(C)C)ccc2C)cc1	SW480 rerep 16µM
CCNC(=O)c1c(NC(=O)c2cc(-c3cc(C)cc(C)c3O)n[nH]2)sc2c1CCCC2	MCF10A rereplic 6.51µM (no result: ELG1 repair inh, ELG1 genotox, p53 reactivator, AT treatment)
O=C(CCc1nc2ccccc2c(=O)[nH]1)NNC(=O)COc1cccc(F)c1	none
Cc1cc(NC(=O)c2ccc3c(c2)OCCO3)no1	ELG1 repair inh inconclusive, SW480 rerep inconclusive, ELG1 genotox 0.651µM, MCF10A rereplic inconclusive (no result: p53 reactivator)
CC(C)CN(C(=O)c1cc(=O)[nH]c2ccccc12)c1c(N)n(Cc2ccccc2)c(=O)[nH]c1=O	none
O=C(NC(Nc1ncc(S(=O)(=O)c2ccc([N+](=O)[O-])cc2)s1)(C(F)(F)F)C(F)(F)F)c1ccc(Cl)cc1	ELG1 repair inh inconclusive, SW480 rerep inconclusive, MCF10A rereplic 9.2µM
COc1cccc(-n2nc(-c3ccnn3-c3ccc(C)cc3)c(=O)n(C)c2=O)c1	ELG1 repair inh 21µM, MCF10A rereplic inconclusive
COc1ccc2oc3ccc(OC)cc3c(=O)c2c1	ELG1 repair inh inconclusive, ELG1 genotox inconclusive
COCCCn1cnc2oc3nc4ccccc4nc3c2c1=O	ELG1 repair inh inconclusive, ELG1 genotox 2.1µM
Cc1ccc(-c2noc(CN(C(=O)CCCCCN3C(=O)c4ccccc4C3=O)C(C)C)n2)cc1	ELG1 repair inh 18µM
